{"source": "PubChem BioAssay AID1626", "about": "(SRMLSC, 2009)", "note": "Hit rate of the full screen: of about 220,000 compounds, about 2,000 (0.91%) were called active. Another 2% or so got no clear call; they are omitted. Cut-off read from the data, not from the text of the source: inconclusive = inhibition above about 80% without an active follow-up result; inactive = below that; test concentration not stated here. The list is a sample of the results. Results with a measured potency or affinity are listed apart.", "data": [{"assay": "M. tuberculosis H37Rv growth inhibitors, H37Rv strain (AID 1626);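 note: bacteria incubated seven days before Alamar blue readout; 0% = bacteria only wells and 100% = bacteria with antibiotic wells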", "settings": "hits give high values, concentration not given here", "values": [{"compound": "Cc1cc(C)c(C(=O)Nc2ccc(Br)c(C(F)(F)F)c2)c(C)c1", "inhibition": "50.8% (inactive)"}, {"compound": "C=CCN(C(=O)CNC(=O)c1ccco1)C(C(=O)NC1CCCCC1)c1ccccc1", "note": "(stereo unspecified)", "inhibition": "-3.02% (inactive)"}, {"compound": "COc1ccc2nc3sc(C(=O)NCCN4CCc5ccccc5C4)cc3cc2c1", "inhibition": "11.3% (inactive)"}, {"compound": "Cn1c(CCNC(=O)OC(C)(C)C)n[nH]c1=S", "inhibition": "-7.46% (inactive)"}, {"compound": "CC12CCC(C(=O)Nc3ccccc3N3CCOCC3)(CC1=O)C2(C)C", "note": "(stereo unspecified)", "inhibition": "-3.66% (inactive)"}, {"compound": "COc1cccc(N=Cc2c[nH][nH]c2=O)c1", "inhibition": "-5.96% (inactive)"}, {"compound": "O=c1[nH][nH]cc1C=Nc1ccc(Cl)cc1", "inhibition": "4.25% (inactive)"}, {"compound": "C/[N+]([O-])=C/c1c(OCc2ccc(Cl)cc2Cl)ccc2ccccc12", "inhibition": "10.9% (inactive)"}, {"compound": "Cc1c(C(=O)Nc2ccc(F)cc2)c2ccccn2c1CCc1ccncc1", "inhibition": "1.73% (inactive)"}, {"compound": "Cc1ccc(C)c(Cn2c(=O)n(CCC(=O)NCc3ccco3)c(=O)c3sccc32)c1", "inhibition": "-2.02% (inactive)"}, {"compound": "O=C1CC(c2ccco2)CC2=C1C(c1ccccc1)n1nc(C(F)(F)F)nc1N2", "note": "(stereo unspecified)", "inhibition": "2.19% (inactive)"}, {"compound": "CCOC(=O)c1sc(NC(=O)COC(=O)CNC(=O)C2CCCCC2)c(C(=O)OCC)c1C", "inhibition": "-1.65% (inactive)"}, {"compound": "O=C(COc1nc2ccccc2nc1N1CCOCC1)NC1CCCCC1", "inhibition": "5.49% (inactive)"}, {"compound": "CC(=O)Nc1ccc(S(=O)(=O)N2CCN(c3nnnn3-c3ccccc3)CC2)cc1", "inhibition": "-0.88% (inactive)"}, {"compound": "O=S(=O)(CS(=O)(=O)c1ccc(Cl)cc1)c1ccc(Cl)cc1", "inhibition": "6.17% (inactive)"}, {"compound": "c1ccc(-c2cc(-c3nc(-c4ccccn4)no3)c3ccccc3n2)cc1", "inhibition": "9.71% (inactive)"}, {"compound": "c1ccc(-c2nc(C3CCCCC3)no2)cc1", "inhibition": "3.47% (inactive)"}, {"compound": "O=C(CN1CCCCC1)c1ccc(OC(F)F)cc1", "inhibition": "-5.74% (inactive)"}, {"compound": "c1ccc(N2CCCCC2)c(Nc2nc3ccccc3n3cnnc23)c1", "inhibition": "14.3% (inactive)"}, {"compound": "c1ccc(N2CCOCC2)c(Nc2nc3ccccc3n3cnnc23)c1", "inhibition": "8.42% (inactive)"}, {"compound": "Nc1cc(OC(=O)c2cccs2)nn1S(=O)(=O)c1ccc(F)cc1", "inhibition": "5.67% (inactive)"}, {"compound": "Cc1ccc(NC(=O)Cn2c(O)c(N=NC(=O)c3cc([N+](=O)[O-])ccc3O)c3ccccc32)cc1", "inhibition": "45.8% (inactive)"}, {"compound": "Cc1cc(C)n(-c2nc3ccccc3nc2N2CCC(C)CC2)n1", "inhibition": "2.59% (inactive)"}, {"compound": "Cc1cc(Cl)nc(-n2nc(C)cc2C)n1", "inhibition": "-0.69% (inactive)"}, {"compound": "Cc1cc(N2CCN(c3ccccc3)CC2)nc(N)n1", "inhibition": "-2.3% (inactive)"}, {"compound": "Cc1cc(N2CCN(c3ccccc3)CC2)nc(-c2ccccc2)n1", "inhibition": "-10.3% (inactive)"}]}]}
